Assay [1] deals with human Vitamin D Receptor (VDR), VDR (gene 7421) (UniProt P11473). The assay is described as follows: ATG_VDR_TRANS: Attagene TRANS-FACTORIAL HepG2 Assay for human Vitamin D Receptor (VDR) (AID 2283022; active = hit-call score of the fitted dose curve at least 0.9, where 1 is the maximum). In outline: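 HepG2 cells were transiently transfected with GAL4-UAS reporter units and a chimeric VDR-Gal4 construct, then dosed for 24 hours. Reporter mRNA was quantified by RT-PCR, fluorescent labeling, HpaI digestion and capillary electrophoresis; gain of signal analysed vs DMSO.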

Assay [2] is described as follows: BSK_3C_SRB: Viability Assessment in the BioMAP Diversity Plus: 3C Assay (AID 2283023).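 Note: fitted both ways against DMSO so a hit may be signal rise or drop.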 Conditions: primary human endothelial cells (HUVEC). In outline:
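Human umbilical vein endothelial cells in the 3C system, treated 24 h. Total protein measured by 0.1% sulforhodamine B staining after 10% TCA fixation, read at 560 nm; bidirectional fit versus DMSO.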

Read-out in assay [3]: Matrix Metallopeptidase 1 (MMP1), MMP1 (gene 4312)
The assay is described as follows: BSK_BE3C_MMP1: BioMAP Diversity Plus: BE3C Assay for Matrix Metallopeptidase 1 (MMP1) Biomarker Activity (AID 2283024). The settings on record: primary human bronchial epithelial cells; actives raise or lower the signal. In outline: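 Dose cells, wait 24 h, run MMP1 ELISA; cells are human bronchial epithelial primaries. Both increases and decreases relative to DMSO counted.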

The nature of assay [4]: BSK_3C_Vis: BioMAP Diversity Plus: 3C Assay for Morphology Visualization (AID 2283025).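 For AC50: light microscopy image of cell morphology used as background control.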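 Note: fitted both ways so gain or loss versus DMSO counts.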 Conditions: primary human endothelial cells (HUVEC). Summed up: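 Endothelial cells from human umbilical vein were treated with test chemicals for 24 h and inspected by light microscopy for changes in cell conformation.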
Read-out in assay [5]: Pselectin, SELP (gene 6403)
The assay is described as follows: BSK_4H_Pselectin: BioMAP Diversity Plus: 4H Assay for Pselectin Biomarker Activity (AID 2283026). Conditions: primary human endothelial cells (HUVEC); actives raise or lower the signal. In outline:
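Human vascular endothelium from umbilical vein; P-selectin measured by ELISA at 24 h post-dose, with cytotoxicity checked by sulforhodamine B total-protein staining in parallel cultures (0.1% SRB after 10% TCA fixation, read at 560 nm).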

Assay [6] in a line: BSK_4H_SRB: Viability Assessment in the BioMAP Diversity Plus: 4H Assay (AID 2283027).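 Note: cells exposed to compound for 24 h before staining.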 The settings on record: primary human endothelial cells (HUVEC). In outline: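 Human umbilical vein endothelial cells were dosed with chemical and, after 24 h, fixed with 10% TCA, stained with 0.1% sulforhodamine B, and read at 560 nm to give total protein as a cytotoxicity measure. Bidirectional fitting relative to DMSO control.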

The nature of assay [7]: BSK_BE3C_SRB: Viability Assessment in the BioMAP Diversity Plus: BE3C Assay (AID 2283028).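 For AC50: fitted both ways so AC50 may mark signal gain or loss versus DMSO.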 Conditions: primary human bronchial epithelial cells. Summed up:
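Human bronchial epithelial primary cells in confluent culture, 24 h after chemical dosing; total protein by 0.1% SRB staining after 10% TCA fixation, read at 560 nm. Bidirectional fitting versus DMSO baseline.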

Read-out in assay [8]: Thrombomodulin, THBD (gene 7056)
The assay is described as follows: BSK_3C_Thrombomodulin: BioMAP Diversity Plus: 3C Assay for Thrombomodulin Biomarker Activity (AID 2283029). The settings on record: primary human endothelial cells (HUVEC); actives raise or lower the signal. In outline:
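Thrombomodulin ELISA, human primary HUVEC, 24 h post-dose; data fitted in both directions relative to DMSO.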

Read-out in assay [9]: Urokinase-type plasminogen activator receptor (uPAR), PLAUR (gene 5329)
The assay is described as follows: BSK_4H_uPAR: BioMAP Diversity Plus: 4H Assay for Urokinase-type plasminogen activator receptor (uPAR) Biomarker Activity (AID 2283030). Conditions: primary human endothelial cells (HUVEC); actives raise or lower the signal. In outline:
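Human umbilical vein endothelial cells in the 4H system, 24 h after chemical dosing. Cell-surface uPAR measured by ELISA, fitted in both directions versus DMSO; cytotoxicity checked by SRB total protein in parallel cultures.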

Read-out in assay [10]: Vascular endothelial growth factor receptor 2 (Homo sapiens) (UniProt P35968)
The assay is described as follows: BSK_4H_VEGFRII: BioMAP Diversity Plus: 4H Assay for Vascular endothelial growth factor receptor 2 (VEGFR2) Biomarker Activity (AID 2283031). Conditions: primary human endothelial cells (HUVEC); actives raise or lower the signal. In outline: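 Primary human umbilical vein endothelial cells (4H system), 24 h exposure; cell-surface VEGFR2 measured by ELISA. Bidirectional fitting versus DMSO; cytotoxicity checked in parallel by SRB total-protein staining.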

Read-out in assay [11]: Human Leukocyte Antigen - DR isotype (HLADR), HLA-DRA (gene 3122)
The assay is described as follows: BSK_BE3C_HLADR: BioMAP Diversity Plus: BE3C Assay for Human Leukocyte Antigen - DR isotype (HLADR) Biomarker Activity (AID 2283032). Conditions: primary human bronchial epithelial cells; actives raise or lower the signal. In outline:
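Signal came from an ELISA for HLA-DR in human bronchial epithelial primary cells harvested 24 h after treatment; gain- and loss-of-signal fitting used DMSO controls as reference.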

Read-out in assay [12]: Vascular cell adhesion molecule 1 (VCAM1), VCAM1 (gene 7412)
The assay is described as follows: BSK_4H_VCAM1: BioMAP Diversity Plus: 4H Assay for Vascular cell adhesion molecule 1 (VCAM1) Biomarker Activity (AID 2283033).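 For outcome: cell-surface VCAM-1 protein measured by ELISA.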 The settings on record: primary human endothelial cells (HUVEC); actives raise or lower the signal. In outline:
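Endpoint derived from bidirectional fitting against DMSO controls of VCAM-1 ELISA signal in umbilical vein endothelial cells sampled at 24 h following treatment.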

Read-out in assay [13]: Interferon-gamma inducible Protein 10 (IP10), CXCL10 (gene 3627)
The assay is described as follows: BSK_BE3C_IP10: BioMAP Diversity Plus: BE3C Assay for Interferon-gamma inducible Protein 10 (IP10) Biomarker Activity (AID 2283034). Conditions: primary human bronchial epithelial cells; actives raise or lower the signal. Summed up:
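Using primary human bronchial epithelial cultures, the assay captures IP-10 by ELISA one day (24 h) after exposure. Parallel SRB staining of total protein flags overt cytotoxicity. Fits run bidirectionally relative to DMSO.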

Read-out in assay [14]: Monokine induced gamma interferon (MIG), CXCL9 (gene 4283)
The assay is described as follows: BSK_BE3C_MIG: BioMAP Diversity Plus: BE3C Assay for Monokine induced gamma interferon (MIG) Biomarker Activity (AID 2283035). The settings on record: primary human bronchial epithelial cells; actives raise or lower the signal. In outline:
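ELISA read-out of MIG in human lung bronchial epithelial primary cultures, 24 h post-dosing. Bidirectional curve fit vs DMSO baseline.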

Read-out in assay [15]: Transforming growth factor beta 1 (TGFb1), TGFB1 (gene 7040)
The assay is described as follows: BSK_BE3C_TGFb1: BioMAP Diversity Plus: BE3C Assay for Transforming growth factor beta 1 (TGFb1) Biomarker Activity (AID 2283036;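 for outcome: TGF-b1 protein level measured by ELISA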). The settings on record: primary human bronchial epithelial cells; actives raise or lower the signal. Summed up:
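In this human primary bronchial epithelial system, an ELISA quantified TGF-b1 one day after dosing. Endpoint changes in either direction were fitted relative to DMSO.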

Read-out in assay [16]: Plasminogen activator inhibitor-1 (PAI1), SERPINE1 (gene 5054)
The assay is described as follows: BSK_BE3C_PAI1: BioMAP Diversity Plus: BE3C Assay for Plasminogen activator inhibitor-1 (PAI1) Biomarker Activity (AID 2283037). The settings on record: primary human bronchial epithelial cells; actives raise or lower the signal. In outline:
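PAI-1 biomarker levels in treated human bronchial epithelial cells are determined by ELISA at 24 h. Both increases and decreases relative to DMSO are fitted.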

Read-out in assay [17]: urokinase plasminogen activator (uPA), PLAU (gene 5328)
The assay is described as follows: BSK_BE3C_uPA: BioMAP Diversity Plus: BE3C Assay for urokinase plasminogen activator (uPA) Biomarker Activity (AID 2283038).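 Note: uPA protein level quantified by ELISA in cell cultures; uPA read one day after compound addition.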 The settings on record: primary human bronchial epithelial cells; actives raise or lower the signal. In outline: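 Primary human bronchial epithelial cells, uPA measured by ELISA 24 h after dosing. Bidirectional change relative to DMSO; cytotoxicity checked in parallel cultures by sulforhodamine B total-protein staining.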

Read-out in assay [18]: Urokinase-type plasminogen activator receptor (uPAR), PLAUR (gene 5329)
The assay is described as follows: BSK_BE3C_uPAR: BioMAP Diversity Plus: BE3C Assay for Urokinase-type plasminogen activator receptor (uPAR) Biomarker Activity (AID 2283039).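 Note: cells exposed to compound for one day before measurement.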 The settings on record: primary human bronchial epithelial cells; actives raise or lower the signal. Summed up: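 A uPAR ELISA serves as the readout, taken 24 h after treating primary human bronchial epithelial cells. Responses in either direction are fitted against DMSO, which defines baseline activity.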

Read-out in assay [19]: Interleukin-6 (IL6), IL6 (gene 3569)
The assay is described as follows: BSK_CASM3C_IL6: BioMAP Diversity Plus: CASM3C Assay for Interleukin-6 (IL6) Biomarker Activity for (AID 2283040). The settings on record: primary human coronary artery smooth muscle cells; actives raise or lower the signal.

Read-out in assay [20]: Tissue plasminogen activator (tPA), PLAT (gene 5327)
The assay is described as follows: BSK_BE3C_tPA: BioMAP Diversity Plus: BE3C Assay for Tissue plasminogen activator (tPA) Biomarker Activity (AID 2283041).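 For outcome: tPA level quantified by ELISA one day after compound addition.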 The settings on record: primary human bronchial epithelial cells; actives raise or lower the signal. Summed up:
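Bidirectional curve fitting relative to DMSO defined activity, with tPA detected by ELISA in chemically treated human bronchial epithelial primary cells at 24 hours.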

This passage reports outcome and AC50 results from PubChem BioAssay (EPA / NIEHS).

“And” between values parts separate entries of the source, which are not always exact repeats. Identical values can stand only once. Results filed as inconclusive are left out. Where a structure was tested more than once in an assay, its records may differ in their call. The source made the active and inactive calls. Rule for the calls, unless noted: active = hit-call score of the fitted dose curve at least 0.9, where 1 is the maximum; inactive = score below 0.9.

Chain of human Vitamin D Receptor (VDR), VDR (gene 7421) (P11473 whole entry, looked up, the tested form may be a part): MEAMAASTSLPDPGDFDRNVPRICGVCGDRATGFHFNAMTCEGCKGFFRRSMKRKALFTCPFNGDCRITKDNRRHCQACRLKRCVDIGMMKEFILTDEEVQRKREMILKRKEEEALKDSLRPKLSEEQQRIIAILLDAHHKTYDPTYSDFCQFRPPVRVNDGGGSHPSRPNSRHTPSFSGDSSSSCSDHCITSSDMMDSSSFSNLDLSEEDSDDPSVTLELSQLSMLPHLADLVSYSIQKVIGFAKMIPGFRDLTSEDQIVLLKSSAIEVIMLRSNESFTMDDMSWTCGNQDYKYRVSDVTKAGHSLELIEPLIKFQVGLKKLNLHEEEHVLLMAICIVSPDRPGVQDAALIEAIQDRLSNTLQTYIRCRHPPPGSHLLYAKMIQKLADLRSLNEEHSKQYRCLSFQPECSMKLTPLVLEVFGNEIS

Consider `OB(O)O`, for which the result in assay [1], in assay [2], in assay [3], in assay [4], in [5] and in assay [6] was inactive. The result in assay [7], in [8], in assay [9], in assay [10], in assay [11] and in assay [12] was inactive. Further, the result in assay [13], in assay [14], in assay [15], in assay [16], in assay [17] and in assay [18] was inactive. The outcome in [19] and in [20] was inactive.
As for `CCN(CC)C(=O)c1cccc(C)c1`, the result in [1], in assay [2], in assay [3], in assay [4], in [5] and in assay [6] was inactive. The result in [7], in assay [8], in assay [9], in [10], in assay [11] and in [12] was inactive. Also, the outcome in assay [13], in [14], in [15], in [17], in assay [18] and in assay [19] was inactive. Moreover, the result in [20] was inactive.
Take `C[C@]12CC[C@@H]3c4ccc(O)cc4C[C@@H](CCCCCCCCCS(=O)CCCC(F)(F)C(F)(F)F)[C@H]3[C@@H]1CC[C@@H]2O` (stereo partly drawn): the molecule was called inactive in assay [1], in [4], in assay [5], in [6], in assay [7] and in assay [10]. Also, the outcome in assay [11], in [12], in [13], in assay [14], in assay [15] and in assay [16] was inactive. Also, the result in [17], in assay [18], in [19] and in [20] was inactive. For the same molecule, the AC50 (as a rule, the midpoint of the concentration-response curve, whichever way the signal moves) in [2] is 3.51 µM (active); in assay [3] it was 0.907 µM (active); in assay [9], 12.4 µM (active).
In the case of `CCCCOC(=O)C(C)Oc1ccc(Oc2ccc(C(F)(F)F)cn2)cc1` (stereo not drawn), the molecule was called inactive in assay [1], in assay [2], in assay [3], in [4], in assay [5] and in assay [6]. For the same molecule, the result in [7], in assay [9], in assay [10], in [11], in [12] and in assay [13] was inactive. The result in assay [14], in [15], in assay [17], in [18], in assay [19] and in assay [20] was inactive.
`c1ccc(Nc2ccccc2)cc1`: the molecule was classed as inactive in assay [1], in assay [2], in assay [3], in [4], in assay [5] and in [6]. The result in assay [7], in assay [8], in assay [9], in [10], in assay [11] and in [12] was inactive. Also, the outcome in assay [13], in assay [14], in assay [17], in assay [18], in [19] and in assay [20] was inactive. For the same molecule, in [15], the AC50 was 3.97 µM (active).
Take `CC(C)(c1ccc(O)cc1)c1ccc(O)cc1`: the AC50 in assay [2] was 14.2 µM (active); in [4], 39.6 µM (active) and 20 µM (active); in assay [7], 24 µM (active); in [12], 7.53 µM (active); in assay [13], 9.06 µM (active); in assay [20], 8.08 µM (active). Besides, the outcome in assay [2], in assay [3], in assay [4], in [5], in assay [6] and in [7] was inactive. The outcome in [9], in [10], in [11], in assay [12], in assay [13] and in assay [14] was inactive. The result in assay [15], in assay [17], in assay [18], in assay [19] and in assay [20] was inactive.
